Data on ten compounds can be found in PubChem BioAssay (NCATS).

Molecules are shown by their SMILES. Records with an inconclusive call do not appear. Some of the results follow. The source made the active and inactive calls. Unless noted, the call rests on the fitted dose curve; in most records, active means well fitted curve in the direction sought with a large enough effect; inconclusive means small, poorly fitted or top-dose-only effect, or another doubt; inactive means no such curve, though single readings can be large; an effect the other way counts as inactive or inconclusive.

Assay [1] is described as follows: qHTS for differential inhibitors of proliferation of Plasmodium falciparum line Dd2 (AID 1882).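 Further: series mostly up to about 29 µM; compound exposure of 72 h on infected erythrocytes; nearly all actives have a fitted effect of over 65% in size.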 Particulars: Potency: Plasmodium falciparum Dd2 proliferation inhibition. The method in brief:
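SYBR Green I DNA fluorescence read-out, ex 485/em 535 nm. Signals were normalized to 0.29 uM artemisinin and DMSO wells, then corrected using vehicle-only plates flanking each stack. Parasite growth ran 72 h in erythrocytes before lysis.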
A general note: Quantitative high-throughput screening tests each substance at several concentrations.

Assay [2] can be described thus: qHTS for differential inhibitors of proliferation of Plasmodium falciparum line W2 (AID 1883).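 Further: parasites grown with compound for 72 h before lysis and staining.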 Further: potency means the concentration at half of the fitted maximal effect. As to conditions: Potency: Plasmodium falciparum W2 proliferation inhibition.
A short description of assay [3]: qHTS for differential inhibitors of proliferation of Plasmodium falciparum line HB3 (AID 1886).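 Further: parasites grown with compound for 72 h before SYBR Green readout.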 Further: potency means the concentration at half of the fitted maximal effect. As to conditions: Potency: Plasmodium falciparum HB3 proliferation inhibition.
Assay [4] concerns the target Ferritin light chain (Equus caballus) (UniProt P02791). In words: qHTS Validation Assay for Identification of Novel General Anesthetics (AID 2323). Further: series mostly up to about 77 µM. The method in brief:
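Competitive displacement of profluorescent 1-aminoanthracene (1-AMA, 50% saturated solution in PBS) from 10 uM horse-spleen apoferritin. Compounds incubated 10 min at room temperature; fluorescence read at 380 nm excitation/535 nm emission, normalized to free 1-AMA and complex, fitted with four-parameter Hill equation.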

In assay [5] the target is ATP-dependent DNA helicase Q1 (Homo sapiens) (UniProt P46063). In words: qHTS Validation Assay for Inhibitors of RecQ-Like Dna Helicase 1 (RECQ1) (AID 2353). The method in brief: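 50 nM RECQ1T1 preincubated 15 min with compound in Tris pH 8.0 buffer with MgCl2, DTT, Tween-20 and 2.5 ug/ml poly(dI-dC); started with 200 nM TAMRA/BHQ-2 forked duplex and 2 mM ATP. Unwinding read as fluorescence (525/598 nm), two reads 2 h apart.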

Assay [6] has as its target RecQ-like DNA helicase BLM (Homo sapiens) (UniProt P54132). Kind of assay: qHTS Validation Assay for Inhibitors of Bloom's syndrome helicase (BLM) (AID 2364). The method, boiled down:
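BLM 50 nM in 25 mM Tris-HCl pH 8.0, 5 mM NaCl, 2 mM MgCl2, 1 mM DTT, 0.01% Tween-20, 2.5 ug/ml poly(dI-dC); 15 min cpd preinc, RT. Start: 200 nM forked DNA + 2 mM ATP (final). TAMRA read, 2 reads 2 h apart.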

Assay [7] can be described thus: Cytometric Cell-Based qHTS for Inhibitors of the mTORC1 Signaling Pathway in MEF (Tsc2-/-, p53-/-) Cells (AID 2660).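 Further: percent of cells above a phospho-rpS6 to PI ratio cutoff in each well; series mostly up to about 38 µM.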 The method in brief:
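Percent of cells positive for normalized phospho-S6 staining is reported, with the cutoff set from rapamycin (7.5 nM) versus DMSO wells. Tsc2-/-, p53-/- MEFs received compound for 24 hrs.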

Assay [8] in a line: High Content Imaging Cell-Based qHTS for Inhibitors of the mTORC1 Signaling Pathway in MEF Cells (AID 2667).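 Further: Tsc2-/- p53-/- MEFs stably re-expressing wild-type Tsc2 exposed 24 h; series mostly up to about 38 µM.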 The method, boiled down: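 MEF (Tsc2-/-, p53-/-, WT Tsc2 re-expressed); cpd 24 h, 37 °C; PFA fix; Alexa-488 anti-p-rpS6 Ser235/236, PI, Hoechst; IN Cell imaging; Hoechst/Alexa-488 intensity ratio; % active cells, thresholds set from rapamycin and DMSO wells.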
A short description of assay [9]: Cytometry Cell-Based qHTS for Inhibitors of the mTORC1 Signaling Pathway in MEF cells (AID 2668).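 Further: Tsc2-/- p53-/- mouse embryonic fibroblasts stably re-expressing wild-type Tsc2; percent cells positive for phospho-rpS6 Ser235/236 relative to propidium iodide stain; series mostly up to about 38 µM.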 The method in brief:
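WT MEFs (Tsc2-/-, p53-/- stably re-expressing WT Tsc2) in DMEM + 10% FBS received compounds 24 hrs after plating, for 24 hrs at 37 degree Celsius. Fixed cells stained with Alexa-488 anti-phospho-rpS6 Ser235/236 and propidium iodide; laser-scanning cytometry read-out.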

The nature of assay [10]: Validation screen for small molecules that induce DNA re-replication in MCF 10A normal breast cells (AID 463097). Further: nearly all actives have a fitted effect of over 60% in size. The method in brief: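 Readout: Hoechst nuclear fluorescence intensity, 405 ex / 500-530 em, by scanning plate imager; re-replication scored as increase in nuclei with elevated DNA content. Cells exposed to compound 48 hr, 37 C, 5% CO2 beforehand.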
The target in assay [11] is Ubiquitin carboxyl-terminal hydrolase 2 (Homo sapiens) (UniProt O75604). In words: qHTS Validation Assay for Inhibitors of Ubiquitin-specific Protease USP2a Using CHOP2 as the Reporter (AID 463106). The method in brief: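 USP2 core (10nM final) was preincubated with compound for 30min at RT in 20mM Tris-HCl pH 8.0, 2mM CaCl2, 2mM beta-mercaptoethanol, 0.05% CHAPS. Ub-CHOP2 and reporter substrate (25nM each) were added, and fluorescence (Ex 485/Em 531nm) was read after 60min.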
Ubiquitin carboxyl-terminal hydrolase 2 (Homo sapiens), sequence (O75604 whole entry, looked up): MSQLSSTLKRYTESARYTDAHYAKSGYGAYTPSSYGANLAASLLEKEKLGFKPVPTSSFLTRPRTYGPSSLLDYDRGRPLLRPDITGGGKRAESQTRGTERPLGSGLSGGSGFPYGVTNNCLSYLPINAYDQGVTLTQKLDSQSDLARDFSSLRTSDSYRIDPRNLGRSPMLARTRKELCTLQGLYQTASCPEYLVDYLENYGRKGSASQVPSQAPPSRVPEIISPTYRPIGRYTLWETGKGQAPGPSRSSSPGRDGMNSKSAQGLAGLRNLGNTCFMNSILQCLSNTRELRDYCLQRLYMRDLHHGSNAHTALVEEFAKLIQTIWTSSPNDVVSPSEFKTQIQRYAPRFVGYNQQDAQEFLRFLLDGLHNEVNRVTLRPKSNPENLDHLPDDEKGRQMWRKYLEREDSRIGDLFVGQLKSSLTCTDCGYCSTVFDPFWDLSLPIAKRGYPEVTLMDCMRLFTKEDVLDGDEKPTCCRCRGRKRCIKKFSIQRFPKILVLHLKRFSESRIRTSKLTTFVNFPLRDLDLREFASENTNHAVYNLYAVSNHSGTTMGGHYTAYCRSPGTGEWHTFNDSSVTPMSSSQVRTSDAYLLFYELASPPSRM

Assay [12] addresses DNA polymerase III PolC-type (Bacillus subtilis (strain 168)) (UniProt P13267). Kind of assay: qHTS Validation Assay for the Inhibitors of DNA Replication in Gram-Positive Bacteria (AID 485295).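 Further: PicoGreen fluorescence of double-stranded DNA made on primed circular M13 template; series mostly up to about 57 µM.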 The method, boiled down:
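Reconstituted B. subtilis holoenzyme (Pol III, beta clamp, SSB, primase) was preincubated with compound at room temperature, then given single-stranded circular M13Gori plus dNTPs and NTPs. EDTA-containing PicoGreen stopped the reaction, and dsDNA product was read by fluorescence.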

Assay [13] has as its target Beta-2 adrenergic receptor (Homo sapiens) (UniProt P07550). In words: qHTS validation assay of beta-arrestin-biased ligands of beta2-adrenergic receptor (AID 485366). The method in brief:
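Luminescence from a tTA-responsive luciferase, induced when recombinant beta-arrestin is recruited to recombinant beta2-AR, served as the agonism signal. Cells were exposed to compound for 18 hr at 37 degrees C; titrations spanned up to 46 microM.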

Assay [14] can be described thus: High Content Imaging Cell-Based qHTS for Inhibitors of the mTORC1 Signaling Pathway in MEF (Tsc2-/-, p53-/-) Cells (AID 2666).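 Further: percent of cells scored positive for phospho-rpS6 Ser235/236 immunostaining by imaging.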 The method in brief: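 Read-out: % positive cells per well, with thresholds from highest- and lowest-signal wells, based on phospho-rpS6 (Ser235/236) intensity normalized to Hoechst nuclear stain. Cells: Tsc2-/-, p53-/- MEFs carrying empty vector; compound 24 hrs, 37 degree Celsius.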

Assay [15] concerns the target Tumor susceptibility gene 101 protein (Homo sapiens) (UniProt Q99816). Kind of assay: qHTS Validation Assay for Iinhibitors of HIV-1 Budding by Blocking the Interaction of PTAP/TSG101 (AID 485342; calls by dose curve). The method, boiled down: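 Tsg101 binding domain (10 uM final) in pH 7.5 HEPES/NaCl/Tween 20/EDTA/TCEP buffer was mixed with pin-transferred compounds, then FITC-labeled PTAP peptide (50 nM final) was added; after 20 min at r.t., fluorescence polarization was read.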

Assay [16] in a line: qHTS Assay for Modulators of Human Peripheral Myelin Protein 22 (PMP22) Expression/Activity (AID 1967; active means well fitted curve in the direction sought with a large enough effect in the signal ratio; the % refers to the signal ratio). The method in brief:
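MSC80 mouse Schwann cells stably carrying Pmp22 promoter–green click beetle luciferase plus EF-alpha–red luciferase control were dosed for 24h at 37 °C. Dual-colour luminescence was filter-overlap corrected; %Activity came from green/red ratio versus untreated cells.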

A short description of assay [17]: qHTS Validation Assay to Find Inhibitors of Chronic Active B-Cell Receptor Signaling (AID 485345; active means well fitted curve in the direction sought with a large enough effect in the main read-out, with a control signal flat, not every such curve was filed as active). The method in brief:
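TMD8 ABC-DLBCL cells with dox-inducible green luciferase–IκBα fusion and red native luciferase; compounds 46 uM–3 nM, 4 h at 37C with doxycycline in 0.5% FBS IMDM. Green/red ratio normalized to basal and 10 uM MG-132.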

For assay [18], the target named is Endonuclease 4 (Escherichia coli (strain K12)) (UniProt P0A6C1). Kind of assay: Counterscreen for APE1 Inhibitors: qHTS Assay for Inhibitors of Endonuclease IV (AID 2565). The method in brief:
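2 nM enzyme was preincubated with compounds for 15 min at room temperature in 50 mM Tris-HCl pH 7.5, 50 mM NaCl, 2 mM MgCl2, 1 mM DTT, 0.01% Tween-20. 50 nM THF-abasic TAMRA/BHQ-2 duplex substrate started the reaction.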
A general note: Counterscreens check selectivity or assay interference.

For assay [19], the target named is DNA repair nuclease/redox regulator APEX1 (Homo sapiens) (UniProt P27695). Kind of assay: Confirmation qHTS Assay for Inhibitors of the Human Apurinic/apyrimidinic Endonuclease 1 (APE1) (AID 2572).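 Further: fluorescence gain from purified APE1 cutting a TAMRA/BHQ-2 THF abasic duplex; nearly all actives have a fitted effect of over 30% in size.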 The method, boiled down:
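Fluorescence gain at 598 nm (Ex 525 nm) reports APE1 cleavage of a TAMRA/BHQ-2-labelled duplex carrying a tetrahydrofuran abasic site, 50 nM final. Activity taken as third-minus-first kinetic read after 15 min compound preincubation, room temperature.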

Ferritin light chain (Equus caballus), sequence (P02791 2-175 limits assumed): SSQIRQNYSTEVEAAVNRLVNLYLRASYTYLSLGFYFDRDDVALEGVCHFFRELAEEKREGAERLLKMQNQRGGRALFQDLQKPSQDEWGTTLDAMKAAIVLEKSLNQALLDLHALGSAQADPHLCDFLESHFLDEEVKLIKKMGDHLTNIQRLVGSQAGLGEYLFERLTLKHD
Beta-2 adrenergic receptor (Homo sapiens), sequence (P07550 whole entry, looked up): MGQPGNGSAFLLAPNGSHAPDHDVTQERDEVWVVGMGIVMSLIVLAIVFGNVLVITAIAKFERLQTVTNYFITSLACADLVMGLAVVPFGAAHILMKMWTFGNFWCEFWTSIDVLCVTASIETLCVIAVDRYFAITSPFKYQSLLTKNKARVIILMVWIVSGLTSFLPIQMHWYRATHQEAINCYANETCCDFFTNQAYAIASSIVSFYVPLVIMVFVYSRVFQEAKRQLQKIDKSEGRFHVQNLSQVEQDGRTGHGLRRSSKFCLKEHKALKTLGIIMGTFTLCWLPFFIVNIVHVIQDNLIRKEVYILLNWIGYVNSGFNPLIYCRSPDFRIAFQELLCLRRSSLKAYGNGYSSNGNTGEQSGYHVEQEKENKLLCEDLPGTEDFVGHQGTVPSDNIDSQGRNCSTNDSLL
RecQ-like DNA helicase BLM (Homo sapiens), sequence (P54132 whole entry, looked up): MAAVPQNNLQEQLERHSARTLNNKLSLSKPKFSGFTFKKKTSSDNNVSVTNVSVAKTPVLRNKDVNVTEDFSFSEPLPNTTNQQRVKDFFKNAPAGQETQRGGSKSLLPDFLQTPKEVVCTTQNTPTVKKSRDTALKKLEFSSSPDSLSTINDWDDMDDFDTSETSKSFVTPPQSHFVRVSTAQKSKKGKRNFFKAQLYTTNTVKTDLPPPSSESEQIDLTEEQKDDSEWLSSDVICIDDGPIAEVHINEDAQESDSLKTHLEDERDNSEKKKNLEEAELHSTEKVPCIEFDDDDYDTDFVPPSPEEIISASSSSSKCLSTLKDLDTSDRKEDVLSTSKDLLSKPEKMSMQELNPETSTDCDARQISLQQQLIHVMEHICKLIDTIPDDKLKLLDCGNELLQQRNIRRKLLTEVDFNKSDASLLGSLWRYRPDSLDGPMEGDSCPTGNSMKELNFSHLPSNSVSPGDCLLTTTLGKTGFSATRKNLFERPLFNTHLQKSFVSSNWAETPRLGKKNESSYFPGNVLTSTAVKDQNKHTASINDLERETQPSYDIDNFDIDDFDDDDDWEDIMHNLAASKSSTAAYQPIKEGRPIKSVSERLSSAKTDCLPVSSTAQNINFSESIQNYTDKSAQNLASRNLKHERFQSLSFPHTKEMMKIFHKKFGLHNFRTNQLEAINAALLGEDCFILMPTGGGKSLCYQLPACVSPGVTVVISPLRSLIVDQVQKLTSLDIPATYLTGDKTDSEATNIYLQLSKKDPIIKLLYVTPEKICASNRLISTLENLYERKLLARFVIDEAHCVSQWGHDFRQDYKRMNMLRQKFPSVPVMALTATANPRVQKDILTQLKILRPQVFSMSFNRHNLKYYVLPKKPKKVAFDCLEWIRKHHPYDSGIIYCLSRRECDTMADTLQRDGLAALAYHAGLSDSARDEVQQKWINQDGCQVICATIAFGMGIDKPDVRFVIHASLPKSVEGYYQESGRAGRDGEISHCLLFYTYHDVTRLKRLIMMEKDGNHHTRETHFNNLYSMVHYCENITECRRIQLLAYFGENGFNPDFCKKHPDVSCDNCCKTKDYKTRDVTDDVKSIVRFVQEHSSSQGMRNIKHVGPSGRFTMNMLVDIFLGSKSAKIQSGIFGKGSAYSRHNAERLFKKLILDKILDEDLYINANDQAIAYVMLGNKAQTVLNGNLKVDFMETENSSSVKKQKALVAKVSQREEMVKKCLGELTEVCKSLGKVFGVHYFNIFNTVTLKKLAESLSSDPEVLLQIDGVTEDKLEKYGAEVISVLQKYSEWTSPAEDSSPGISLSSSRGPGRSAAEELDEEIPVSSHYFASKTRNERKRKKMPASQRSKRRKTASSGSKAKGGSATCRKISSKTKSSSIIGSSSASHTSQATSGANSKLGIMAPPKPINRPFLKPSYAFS
Tumor susceptibility gene 101 protein (Homo sapiens), sequence (Q99816 whole entry, looked up, the tested form may be a part): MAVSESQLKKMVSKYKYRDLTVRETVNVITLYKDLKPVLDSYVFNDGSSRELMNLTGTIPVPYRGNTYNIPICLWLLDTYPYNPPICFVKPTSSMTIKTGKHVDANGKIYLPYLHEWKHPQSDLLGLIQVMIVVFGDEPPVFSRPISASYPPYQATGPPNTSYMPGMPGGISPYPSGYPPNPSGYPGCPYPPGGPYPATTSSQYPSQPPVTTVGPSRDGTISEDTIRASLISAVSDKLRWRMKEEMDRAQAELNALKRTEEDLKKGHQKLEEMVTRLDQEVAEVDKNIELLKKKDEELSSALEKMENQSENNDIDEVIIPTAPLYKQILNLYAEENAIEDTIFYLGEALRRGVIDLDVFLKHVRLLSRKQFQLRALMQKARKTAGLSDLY
DNA polymerase III PolC-type (Bacillus subtilis (strain 168)), sequence (P13267 whole entry, looked up): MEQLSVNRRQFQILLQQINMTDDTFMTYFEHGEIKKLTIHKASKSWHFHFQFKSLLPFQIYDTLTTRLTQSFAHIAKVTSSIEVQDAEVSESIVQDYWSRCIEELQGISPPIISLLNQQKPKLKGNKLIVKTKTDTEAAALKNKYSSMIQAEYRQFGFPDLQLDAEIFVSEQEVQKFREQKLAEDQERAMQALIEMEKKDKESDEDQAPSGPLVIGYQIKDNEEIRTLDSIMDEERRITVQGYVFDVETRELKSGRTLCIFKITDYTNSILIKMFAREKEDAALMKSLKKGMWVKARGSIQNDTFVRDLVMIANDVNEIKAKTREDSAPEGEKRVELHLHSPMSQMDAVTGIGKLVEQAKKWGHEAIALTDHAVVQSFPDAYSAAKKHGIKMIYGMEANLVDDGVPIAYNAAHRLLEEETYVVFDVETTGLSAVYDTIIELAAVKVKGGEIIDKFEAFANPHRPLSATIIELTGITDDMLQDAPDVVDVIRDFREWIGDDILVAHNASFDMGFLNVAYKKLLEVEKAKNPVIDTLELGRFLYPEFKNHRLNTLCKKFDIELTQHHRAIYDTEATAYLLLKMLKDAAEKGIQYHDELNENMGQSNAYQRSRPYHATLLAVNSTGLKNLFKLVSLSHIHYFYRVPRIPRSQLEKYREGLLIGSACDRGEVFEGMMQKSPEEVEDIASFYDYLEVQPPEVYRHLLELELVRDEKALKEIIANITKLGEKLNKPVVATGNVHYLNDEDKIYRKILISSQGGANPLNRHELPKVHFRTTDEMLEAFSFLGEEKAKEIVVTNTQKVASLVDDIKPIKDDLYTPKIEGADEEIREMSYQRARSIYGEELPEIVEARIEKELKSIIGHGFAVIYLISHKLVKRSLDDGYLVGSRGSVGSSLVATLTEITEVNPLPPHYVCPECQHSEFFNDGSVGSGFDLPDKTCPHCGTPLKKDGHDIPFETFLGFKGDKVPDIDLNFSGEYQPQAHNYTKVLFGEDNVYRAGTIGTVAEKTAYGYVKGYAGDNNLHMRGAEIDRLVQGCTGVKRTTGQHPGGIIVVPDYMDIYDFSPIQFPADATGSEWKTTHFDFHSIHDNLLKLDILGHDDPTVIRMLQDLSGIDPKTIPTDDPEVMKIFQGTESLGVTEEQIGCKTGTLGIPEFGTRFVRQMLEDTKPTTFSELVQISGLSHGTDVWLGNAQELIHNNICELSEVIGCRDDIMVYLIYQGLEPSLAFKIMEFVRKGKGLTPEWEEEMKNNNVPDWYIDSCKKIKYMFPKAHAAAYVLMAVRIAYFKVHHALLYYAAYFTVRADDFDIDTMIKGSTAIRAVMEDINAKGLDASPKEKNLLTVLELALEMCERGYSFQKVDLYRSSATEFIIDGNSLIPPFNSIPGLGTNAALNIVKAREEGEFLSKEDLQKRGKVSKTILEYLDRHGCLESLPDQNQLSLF
DNA repair nuclease/redox regulator APEX1 (Homo sapiens), sequence (P27695 whole entry, looked up): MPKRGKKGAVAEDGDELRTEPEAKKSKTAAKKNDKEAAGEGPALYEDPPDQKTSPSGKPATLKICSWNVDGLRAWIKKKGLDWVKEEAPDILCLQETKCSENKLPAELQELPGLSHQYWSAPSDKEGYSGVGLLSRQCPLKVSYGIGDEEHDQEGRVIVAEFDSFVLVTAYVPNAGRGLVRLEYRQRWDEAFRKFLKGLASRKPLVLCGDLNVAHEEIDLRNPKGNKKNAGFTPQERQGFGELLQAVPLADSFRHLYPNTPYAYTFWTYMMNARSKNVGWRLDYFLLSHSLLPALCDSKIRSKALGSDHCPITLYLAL

With `CC(=O)C(C)=O`, the Potency result in assay [1], in assay [2], in assay [3], in [4], in assay [5] and in assay [6] was “inactive” throughout. The Potency entry in assay [8], in assay [9], in assay [10], in assay [11] and in [12] was “inactive” in each case. The call in assay [7] and in assay [13] was inactive.

Turning to `NC(=O)c1ccccc1`, the Potency entry in assay [1], in assay [2], in [3], in [4], in [5] and in assay [14] was “inactive” throughout. For the same compound, the Potency result in assay [8], in assay [9], in assay [10], in assay [11] and in assay [12] was “inactive” each time. The compound was classed as inactive in assay [7], in assay [15] and in assay [13].

Turning to `CCCCCCCCCCCCCCCCCCOC[C@H](COP(=O)([O-])OCC[N+](C)(C)C)OC`, the Potency result in assay [1], in assay [2], in assay [3], in [5], in assay [14] and in [8] was “inactive” in each case. For the same compound, the Potency entry in assay [9] and in [11] was “inactive” in each case. Moreover, the compound was called inactive in [16], in [7], in assay [15] and in assay [13].

As to `CCCCCCCCCCCCCCSCC(=O)O`, the Potency entry in assay [1], in assay [2], in [3], in assay [5], in [14] and in assay [8] was “inactive” throughout. The Potency result in assay [9], in [11] and in assay [12] was “inactive” in each case. For the same compound, the outcome in assay [16], in [7], in assay [15], in [17] and in [13] was inactive.

On to `NS(=O)(=O)c1cccc2c1c([N+](=O)[O-])cc1nc(O)c(O)nc12`, for which the Potency result in assay [1], in assay [3], in assay [5], in assay [14], in [8] and in assay [10] was “inactive” throughout. Also, the Potency entry in assay [11] and in assay [12] was “inactive” in each case. For the same compound, the Potency in assay [2] is 11.2 µM (active). The outcome in [16], in assay [7], in assay [15] and in [13] was inactive.

For `C=CC[C@H](N)C(=O)O`, the Potency entry in [1], in assay [2], in [3], in [4], in assay [5] and in [14] was “inactive” each time. For the same compound, the Potency entry in assay [8], in assay [9], in assay [10], in assay [11] and in assay [12] was “inactive” each time. In addition, the compound was classed as inactive in [7], in [17] and in assay [13].

In the case of `COc1ccc2c(c1)c(CC(=O)O)c(C)n2C(=O)c1ccccc1`, the Potency result in assay [1], in assay [2], in assay [3], in assay [4], in assay [5] and in [14] was “inactive” throughout. The Potency entry in [8], in assay [9], in [10], in assay [11] and in [12] was “inactive” each time. In addition, the result in [7], in assay [15], in [17] and in assay [13] was inactive.

As for `CCOC(=O)C12CC1/C(=N/O)c1ccccc1O2` (stereo not given), the Potency result in [1], in [2], in assay [3], in [4], in [5] and in [14] was “inactive” each time. For the same compound, the Potency entry in assay [8], in [9], in assay [10], in assay [11] and in assay [12] was “inactive” throughout. For the same compound, the call in [7] and in assay [17] was inactive.

For `N[C@@H](Cc1ccc(F)cc1)C(=O)O`, the Potency result in assay [1], in [4], in assay [5], in assay [6], in [14] and in assay [8] was “inactive” each time. In addition, the Potency entry in assay [9], in assay [10], in assay [11] and in [12] was “inactive” each time. The Potency in [2] was 11.2 µM (active); in assay [3] it was 12.6 µM (active). Further, the result in [7], in assay [15] and in [13] was inactive.

In the case of `NC1CCN(O)C1=O` (stereo not given), the Potency result in assay [1], in [2], in [3], in assay [4], in assay [5] and in assay [6] was “inactive” in each case. Further, the Potency result in [14], in assay [8], in assay [9], in assay [10], in [11] and in [12] was “inactive” throughout. Also, the call in assay [18], in [19], in assay [7], in [17] and in [13] was inactive.
